USP1-UAF1 inh: Inhibitors of USP1/UAF1: Primary Screen; Ubiquitin carboxyl-terminal hydrolase 1 (Homo sapiens), O94782; recombinant USP1/UAF1, Ub-Rhodamine cleavage fluorescence; Potency, µM (titrated, usually from 57.1 µM), for the others: at the top dose activity change, negative = inhibition, most hits filed as inhibitors; 390,000 compounds, 0.23% hits; AID 743255, 2014; also: % is scaled to controls: 0 for no effect and ±100 for the full control effect; nearly all actives have a fitted effect of over 60% in size
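In this screen, compounds sit with the deubiquitinase complex (1nM) for 15 min at room temperature before Ub-Rho is added at 150nM final. Fluorescence rise is then followed for 6 reads every 60 seconds.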
EPAC1 ag: qHTS for Agonist of cAMP-regulated guanine nucleotide exchange factor 3 (EPAC1): primary screen | Rap guanine nucleotide exchange factor 3 (Homo sapiens), O95398 | EPAC1 agonist qHTS, biochemical assay; response scale: 100% = response to 6.5 mM cAMP | Potency, µM (series often up to 154 µM), without a hit: at the highest dose activation, most hits filed as activators | 360,000 compounds, 0.073% hits; also: nearly all actives have a fitted effect of over 60% in size
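Nucleotide exchange by EPAC1 (100 nM) on Rap1B–BODIPY-GDP (250 nM) in the presence of 50 uM GDP is tracked fluorescently at 480/540 nm over 30 min. Signals are normalized to a 6.5 mM cAMP control.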
EPAC2 agonist: qHTS for Agonist of cAMP-regulated guanine nucleotide exchange factor 4 (EPAC2): primary screen. AID 720711, 2013. EPAC2 activation, biochemical qHTS; response scale: 100% = 6.5 mM cAMP response. Potency, µM (titrated, usually from 154 µM), without a hit: at the top dose activation, usual class: activators. 360,000 compounds, 0.079% hits; also: nearly all actives have a fitted effect of over 50% in size
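EPAC2 (100 nM) mixed with Rap1B loaded with BODIPY-GDP (250 nM) plus 50 uM unlabeled GDP; compounds pinned in, 5 min RT, then read every 5 min for 30 min (ex 480, em 540 nm). Normalized to cAMP control.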
USP2a inh: qHTS Assay for Inhibitors of Ubiquitin-specific Protease USP2a Using CHOP2 as the Reporter; USP2 core, Ub-CHOP2 coupled fluorogenic reporter, 485/531; Potency, µM (series often up to 38.3 µM), for the others: top-dose activity change, negative = inhibition, actives largely listed as inhibitors; 330,000 compounds, 0.01% hits; AID 463254, 2010;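 also: plate controls were DMSO wells for no effect and full inhibition by NEM control for full effect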
Target sequence (O75604 whole entry, looked up): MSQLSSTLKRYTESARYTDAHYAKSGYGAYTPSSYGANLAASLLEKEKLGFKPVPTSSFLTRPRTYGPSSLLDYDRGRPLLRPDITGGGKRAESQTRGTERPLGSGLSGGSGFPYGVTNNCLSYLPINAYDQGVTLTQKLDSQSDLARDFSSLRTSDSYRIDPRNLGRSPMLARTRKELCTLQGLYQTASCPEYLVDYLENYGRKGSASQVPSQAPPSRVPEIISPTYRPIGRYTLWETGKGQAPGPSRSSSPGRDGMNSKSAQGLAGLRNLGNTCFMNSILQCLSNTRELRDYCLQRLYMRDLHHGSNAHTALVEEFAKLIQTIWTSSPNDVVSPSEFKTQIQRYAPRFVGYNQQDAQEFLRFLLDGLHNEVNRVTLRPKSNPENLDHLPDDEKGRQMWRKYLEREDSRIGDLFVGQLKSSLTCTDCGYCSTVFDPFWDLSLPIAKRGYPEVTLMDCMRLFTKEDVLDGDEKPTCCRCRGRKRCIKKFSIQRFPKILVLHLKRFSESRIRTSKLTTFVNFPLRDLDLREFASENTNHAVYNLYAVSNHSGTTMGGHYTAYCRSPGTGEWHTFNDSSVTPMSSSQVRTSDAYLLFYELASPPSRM
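Deubiquitinase activity read as fluorescence (485/531 nm) after Ub-CHOP2 cleavage activates the enterokinase reporter on its substrate; USP2 core 10nM, Ub-CHOP2 and substrate 25nM each, 30min compound preincubation then 60min RT; data normalized to NEM, curves fitted.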
EPAC1 antag: qHTS for Antagonist of cAMP-regulated guanine nucleotide exchange factor 3 (EPAC1): primary screen | EPAC1 GEF assay, Rap1b-BODIPY-GDP exchange fluorescence | Potency, µM (doses to about 115 µM), for the others: top-dose activity change, negative = inhibition, hits mostly inhibitors | 360,000 compounds, 0.14% hits | Rap guanine nucleotide exchange factor 3 (Homo sapiens), O95398 | AID 720709, 2013;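 also: plate controls were vehicle for no effect and positive control for full effect; nearly all actives have a fitted effect of over 50% in size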
EPAC2 antagonist: qHTS for Antagonist of cAMP-regulated guanine nucleotide exchange factor 2 (EPAC2): primary screen | Rap guanine nucleotide exchange factor 4 (Homo sapiens), Q8WZA2 | EPAC2 GEF exchange of Rap1B-BODIPY-GDP, fluorescence | Potency, µM (doses to about 114 µM), for inactives: at the highest dose activity, negative = inhibition, most hits filed as inhibitors | 360,000 compounds, 0.18% hits; also: % is scaled to controls: 0 for no effect and ±100 for the full control effect; nearly all actives have a fitted effect of over 45% in size
An asterisk follows results filed as active; i = inactive; u = inconclusive; x = not tested or not shown. The list is not random: actives were taken first. Their share in the collection is about 0.45%. Calls follow the shape of the dose curve; as a rule, active = well fitted curve in the direction sought with a large enough effect; inconclusive = small, poorly fitted or top-dose-only effect, or another doubt; inactive = no such curve, though single readings can be large; an effect the other way counts as inactive or inconclusive. Potency is read from the fitted curve at half-maximal effect.

SMILES	USP1-UAF1 inh	EPAC1 ag	EPAC2 agonist	USP2a inh	EPAC1 antag	EPAC2 antagonist
COc1cnc(-c2ccccn2)nc1Oc1c(C)cccc1C	-12.0%	-11.0%	-4.5%	-1.3%	-3.3%	14.1µM*
CN(C)c1ccc(N=Cc2nc(-c3ccccc3)oc2OC(=O)c2ccccc2)cc1	-14.9%	2.8%	15.0%	6.1%	35.2%	20.2%
O=C(OCCN1C(=O)c2cccc3c(N4CCOCC4)ccc(c23)C1=O)c1ccc(Cl)cc1Cl	i	u	4.1%	3.8%	76.2%	180.3%
COc1ccccc1N(CC(=O)Nc1cc(C)on1)S(=O)(=O)c1ccc(Cl)cc1	-18.3%	-1.8%	3.98µM*	0.3%	-3.9%	-11.8%
COC(=O)c1ccc2nc(C)cc(Nc3cccc(Cl)c3C)c2c1	-10.2%	x	x	x	x	x
Cc1ccc([C@H]2C(C(=O)O)=CC[C@@H](c3ccc(C(C)C)cc3)N2S(=O)(=O)c2ccc(C)cc2)cc1	-15.0%	-10.3%	9.5%	-26.8%	u	u
C[C@@H]1CN([C@@H](C)CO)C(=O)CCCn2nncc2CO[C@H]1CN(C)C(=O)Nc1cccc(Oc2ccccn2)c1	-0.4%	-9.2%	5.5%	x	-7.5%	-2.6%
CCOC(=O)[C@@H](NC(=O)CC[C@H]1O[C@@H](n2ccc(=O)[nH]c2=O)[C@H](O)[C@@H]1O)C(C)C	x	-1.8%	9.5%	x	-2.3%	8.8%
COc1ccc(S(=O)(=O)Nc2ccc(OCC(=O)O)cc2)c2ccccc12	-8.8%	8.2%	7.3%	0.9%	-14.9%	89.1µM*
O=C(O)CCCN1C(=O)/C(=C/c2cn(-c3ccccc3)nc2-c2cccs2)SC1=S	u	56.2µM*	u	29.9%	20.4%	83.5%
O=C1c2cccc3c(N4CCCCC4)ccc(c23)C(=O)N1c1cccc(O)c1	u	u	100µM*	u	59.4%	78.8%
COc1cc(C(=O)NCCc2sc(-c3cccc(F)c3)nc2C)cc(OC)c1OC	-20.3%	x	x	x	x	x
O=S(=O)(NCC(c1ccco1)N1CCc2ccccc21)c1ccccc1 (stereo not drawn)	-23.4%	100µM*	15.3%	-4.0%	-2.0%	5.9%
Cn1c(-c2c(N)n(CCc3ccccc3)c3nc4ccccc4nc23)nc2ccccc21	28.2µM*	27.4%	12.1%	-12.5%	-7.8%	6.6%
Clc1ccc(C2Nc3cccc4cccc(c34)N2)c(Cl)c1	-25.5%	11.0%	6.3%	x	-5.6%	10µM*
COc1ccccc1NC(=O)CN1CCCCCC1	u	6.8%	5.7%	2.8%	-4.9%	0.5%
O=C(COc1ccccc1Cl)OCc1cc(=O)n2nc(C3CCCCC3)sc2n1	-23.6%	x	x	x	x	x
COC(=O)C(C(C)=O)C1=C/C(=N\S(=O)(=O)c2ccc(C)cc2)c2ccccc2C1=O (stereo not drawn)	-19.8%	3.5%	-5.0%	3.6%	-7.3%	-6.9%
Oc1[nH]c2ccccc2c1N=Nc1ccccc1	28.2µM*	-136.3%	-84.3%	u	5.8%	59.8%
Cc1ccc(C(=O)c2cn(Cc3c(F)cccc3Cl)c3nc(C)ccc3c2=O)cc1	-21.5%	x	x	x	x	x
